# In the supplement of paper PMC4022240:
# ± gives the standard deviation.
# T1: HaloTag-ATRX ADD domain (163-292)
# T1 chain: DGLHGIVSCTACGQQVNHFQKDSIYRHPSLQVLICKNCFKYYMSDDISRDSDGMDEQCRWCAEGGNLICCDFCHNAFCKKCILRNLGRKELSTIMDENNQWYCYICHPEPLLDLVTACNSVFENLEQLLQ
# Experiments:
# Assay in all cases: peptide microarray binding signal (635 nm), min-max normalized on array (fraction of array maximum); higher = stronger binding
# Conditions in all cases: peptide region: H3 112-124
# [1] = molecular target: T1, HaloTag-ATRX ADD domain (163-292)
# In short: (§1)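 Binding signal is the mean intensity of triplicate spots, min-max scaled within each library. Histone 13-mer peptide–cellulose conjugates were spotted in triplicate on nitrocellulose with a Cy3 tracer and blocked overnight at 4°C. Probing lasted 1 h at 4°C, either with biotin-labelled HaloTag reader fusions (10 nM to 1 μM) and streptavidin-Alexa Fluor 647 or with rabbit histone antibodies (1:10,000 to 1:2,000) and anti-rabbit Alexa 647. An Axon GenePix 4000B read signal at 635 nm and misprints at 532 nm.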
# [2] = molecular target: HaloTag-ING2 PHD (mouse Ing2 200-280)
# In short: as §1
# [3] = molecular target: anti-H3K4me3 antibody ab8580
# In short: as §1
# [4] = molecular target: anti-H3K9me3 antibody ab8898
# In short: as §1
# [5] = peptide modifications: H3K115ac H3R116me1, binder concentration: 1:2,000 dilution
# [6] = peptide modifications: H3K115ac H3R116me1, binder concentration: 1:10,000 dilution
# [7] = binder concentration: 1:2,000 dilution
# [8] = binder concentration: 1:10,000 dilution
# [9] = peptide modifications: H3K115ac H3R116cit, binder concentration: 1:2,000 dilution
# [10] = peptide modifications: H3K115ac H3R116cit, binder concentration: 1:10,000 dilution
# [11] = peptide modifications: H3K115me1 H3K122me2, binder concentration: 1:2,000 dilution
# [12] = peptide modifications: H3K115me1 H3K122me2, binder concentration: 1:10,000 dilution
# [13] = peptide modifications: H3K115ac H3R116me2s, binder concentration: 1:2,000 dilution
# [14] = peptide modifications: H3K115ac H3R116me2s, binder concentration: 1:10,000 dilution
binder,measurement,setting,value
IHAKRVTIMPKDI [H3 112-124 I H A Kac Rme V T I M P K D I],peptide microarray binding signal,"[1]; peptide modifications: H3K115ac H3R116me1, binder concentration: 50 nM",0.0108 ± 0.00025
same,peptide microarray binding signal,"[1]; peptide modifications: H3K115ac H3R116me1, binder concentration: 500 nM",0.0193 ± 0.00083
same,peptide microarray binding signal,"[2]; peptide modifications: H3K115ac H3R116me1, binder concentration: 10 nM",0.0322 ± 0.0019
same,peptide microarray binding signal,"[2]; peptide modifications: H3K115ac H3R116me1, binder concentration: 100 nM",0.0449 ± 0.0042
same,peptide microarray binding signal,[3]; [5],0.00519 ± 0.0005
same,peptide microarray binding signal,[3]; [6],0.00542 ± 0.00027
same,peptide microarray binding signal,[4]; [5],0.00293 ± 0.00034
same,peptide microarray binding signal,[4]; [6],0.00254 ± 3.9e-05
IHAKRVTIMPKDI [H3 112-124 I H A K R V T I M P K D I],peptide microarray binding signal,[1]; binder concentration: 50 nM,0.00972 ± 0.00063
same,peptide microarray binding signal,[1]; binder concentration: 500 nM,0.0345 ± 0.00086
same,peptide microarray binding signal,[2]; binder concentration: 10 nM,0.0135 ± 0.0014
same,peptide microarray binding signal,[2]; binder concentration: 100 nM,0.0205 ± 0.0093
same,peptide microarray binding signal,[3]; [7],0.00261 ± 0.00029
same,peptide microarray binding signal,[3]; [8],0.001883 ± 1.8e-05
same,peptide microarray binding signal,[4]; [7],0.00415 ± 0.00045
same,peptide microarray binding signal,[4]; [8],0.00167 ± 2.8e-05
IHAKRVTIMPKDI [H3 112-124 I H A Kac Rcit V T I M P K D I],peptide microarray binding signal,"[1]; peptide modifications: H3K115ac H3R116cit, binder concentration: 50 nM",0.00668 ± 0.00021
same,peptide microarray binding signal,"[1]; peptide modifications: H3K115ac H3R116cit, binder concentration: 500 nM",0.0105 ± 0.00017
same,peptide microarray binding signal,"[2]; peptide modifications: H3K115ac H3R116cit, binder concentration: 10 nM",0.0109 ± 0.00031
same,peptide microarray binding signal,"[2]; peptide modifications: H3K115ac H3R116cit, binder concentration: 100 nM",0.016 ± 0.00067
same,peptide microarray binding signal,[3]; [9],0.00179 ± 5.5e-05
same,peptide microarray binding signal,[3]; [10],0.00211 ± 3.4e-05
same,peptide microarray binding signal,[4]; [9],0.00154 ± 1.8e-05
same,peptide microarray binding signal,[4]; [10],0.00127 ± 1.3e-05
IHAKRVTIMPKDI [H3 112-124 I H A Kme R V T I M P Kme2 D I],peptide microarray binding signal,"[1]; peptide modifications: H3K115me1 H3K122me2, binder concentration: 50 nM",0.00423 ± 4.3e-05
same,peptide microarray binding signal,"[1]; peptide modifications: H3K115me1 H3K122me2, binder concentration: 500 nM",0.00881 ± 0.00019
same,peptide microarray binding signal,"[2]; peptide modifications: H3K115me1 H3K122me2, binder concentration: 10 nM",0.0148 ± 0.0012
same,peptide microarray binding signal,"[2]; peptide modifications: H3K115me1 H3K122me2, binder concentration: 100 nM",0.0263 ± 0.0033
same,peptide microarray binding signal,[3]; [11],0.0016 ± 6.6e-05
same,peptide microarray binding signal,[3]; [12],0.001826 ± 1.7e-05
same,peptide microarray binding signal,[4]; [11],0.00125 ± 6.5e-05
same,peptide microarray binding signal,[4]; [12],0.00133 ± 2.3e-05
IHAKRVTIMPKDI [H3 112-124 I H A Kac Rme2s V T I M P K D I],peptide microarray binding signal,"[1]; peptide modifications: H3K115ac H3R116me2s, binder concentration: 50 nM",0.005956 ± 4.1e-05
same,peptide microarray binding signal,"[1]; peptide modifications: H3K115ac H3R116me2s, binder concentration: 500 nM",0.0125 ± 0.0017
same,peptide microarray binding signal,"[2]; peptide modifications: H3K115ac H3R116me2s, binder concentration: 10 nM",0.0167 ± 0.0042
same,peptide microarray binding signal,"[2]; peptide modifications: H3K115ac H3R116me2s, binder concentration: 100 nM",0.0203 ± 0.0028
same,peptide microarray binding signal,[3]; [13],0.00436 ± 0.00063
same,peptide microarray binding signal,[3]; [14],0.00576 ± 0.00047
same,peptide microarray binding signal,[4]; [13],0.00375 ± 0.00054
same,peptide microarray binding signal,[4]; [14],0.00398 ± 0.00024
